TRHR agonist = activates the human TRH receptor; P34981; AID 493084; hit rate 0.18% among 360,000; TRHR cells, calcium flux fluo-8, FDSS agonist mode; activation, % at 2 µM
Target sequence (P34981 whole entry, looked up): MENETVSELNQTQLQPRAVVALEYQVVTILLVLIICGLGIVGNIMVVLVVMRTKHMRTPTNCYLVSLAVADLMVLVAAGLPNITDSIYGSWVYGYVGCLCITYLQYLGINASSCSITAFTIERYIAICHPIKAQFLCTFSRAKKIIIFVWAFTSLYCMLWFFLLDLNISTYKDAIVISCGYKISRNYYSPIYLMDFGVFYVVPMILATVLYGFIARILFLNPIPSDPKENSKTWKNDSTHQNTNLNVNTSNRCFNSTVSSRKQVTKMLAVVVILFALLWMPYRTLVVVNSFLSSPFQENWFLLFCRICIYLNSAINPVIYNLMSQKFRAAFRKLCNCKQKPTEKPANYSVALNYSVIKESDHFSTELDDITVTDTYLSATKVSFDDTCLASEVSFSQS
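Agonist-mode FDSS calcium read (Ex 480/Em 530, 1 s cycles) in 1536-well TRHR cells with fluo-8 dye, after 10-cycle baseline and 23 nL compound addition; TRH at EC20 (10 nM final) added afterwards for the enhancer phase.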
TRHR PAM = allosteric enhancers of human TRH receptor; TRHR cells, fluo-8 calcium fluorescence, EC20 TRH enhancement; enhancement, % at 2 µM; hit rate 0.66% among 360,000; AID 493056; in the data active means enhancement above about 30%
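Enhancer read-out: after compound pinning and an initial kinetic agonist-mode read, an EC20 of TRH (10 nM final) was injected and fluo-8 calcium signal (Ex 480/Em 530) followed at 1 s/cycle for 100 cycles in TRHR-expressing cells.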
D1 potentiator = human D1 dopamine receptor positive modulation | P21728 | HEK293 TREx D1 cells, calcium flux, dopamine EC20 potentiation | potentiation, % at 10 µM | hit rate 0.036% among 360,000 | AID 504651; in the data active means potentiation above about 30%
D1 antag = blocks dopamine activation of the human D1 receptor | P21728 | HEK293 TREx D1 cells, calcium flux, dopamine EC80; active compounds read low | activity change, negative = inhibition, % at 10 µM | hit rate 3.2% among 360,000 | AID 504652; in the data active means activity change below about -30%
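Allosteric or orthosteric antagonism assessed as attenuation of the calcium response to EC80 dopamine, added 180 s after compound, in induced HEK293 Trex D1 cells loaded with no-wash calcium dye.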
D1 ag = activates the human D1 dopamine receptor. HEK293 T-REx D1 cells, calcium flux, agonist mode. activation, % at 2 µM. hit rate 1% among 360,000. P21728
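Inducible HEK293 T-REx D1 cells, force-coupled to calcium signalling, were plated at 4000 cells/well with tetracycline and held overnight at 30 C. After no-wash calcium dye loading, compound-evoked calcium rise over 180 s flagged agonists.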
Each line names hits and unclear results; the compound was inactive in the other large screens; ! = not active in a repeat. The list is not random: actives were taken first. Their share in the collection is about 4.7%. Unless noted, no stated cut-off is given here; in the data, active means activation above about 30%; inactive means the rest.

CCOC(=O)c1ccc(NC(=O)c2c(NCc3cc(OC)c(OC)cc3OC)sc3c2CCCC3)cc1	none
CCC(C)NCCOc1ccc(C(C)(C)c2ccccc2)cc1 (centres undefined)	D1 ag 72
CN(CCCC[C@H](CNCc1ccc(-c2ccccc2)cc1)N1C[C@H](c2ccccc2)N(CCc2ccc(Cl)c(Cl)c2)C(=O)C1=O)Cc1ccc(-c2ccccc2)cc1	none
CCOC(=O)CNC(=O)C1CCCc2c1[nH]c1ccc(Cl)cc21 (centres undefined)	D1 antag -35
CCCCNC(=S)N/N=C1\C(=O)c2cccc3cccc1c23	none
CCN1CCN(Cc2c(O)ccc3c2O/C(=C\C=C\c2ccccc2OC)C3=O)CC1	TRHR agonist 33, D1 ag 112
NC(=S)N/N=C/c1cccc(O)c1O	none
Cc1ccc(CN2C(=O)C(=O)c3cc(Br)cc(C)c32)cc1	D1 antag -49.0
Cc1ccc(N(C(C)C(=O)N2CCN(Cc3ccccc3)CC2)S(C)(=O)=O)cc1 (centres undefined)	TRHR PAM 37
COc1ccccc1NC(=O)Cn1c(=O)c(CNc2ccc(C)cc2)cc2cc3c(cc21)OCCO3	none
Cc1nn(Cc2ccc(C(=O)NN)cc2)c(C)c1Cl	D1 antag -44
NS(=O)(=O)c1ccc(NC(=O)Nc2cccc(Cl)c2)cc1	D1 antag -32
Cc1ccc(NC(=O)C2CCN(S(=O)(=O)c3c(C)noc3/C=C/c3ccco3)CC2)cc1C	none
O=C(COc1ccccc1)NCC(c1ccc(Cl)cc1)N1CCCCC1 (centres undefined)	none
COCCCn1c(-c2ccc(S(=O)(=O)N3CCOCC3)cc2)csc1=Nc1ccccc1	none
COc1cc(C(=O)N2CCc3c([nH]c4ccccc34)C2c2ccc(C)cc2)cc(OC)c1OC (centres undefined)	none
Cc1nnc(N2CCN(c3ccccc3F)CC2)c2c1nnn2Cc1ccccc1	none
COc1cccc(CNC(=O)c2c(C)nn(-c3cccc(C)c3)c2-n2cccc2)c1	none
Cc1cc(Nc2ccccc2F)n2nc(Cc3ccc(Cl)cc3)nc2n1	none
CSCCC(NC(=O)c1ccc(Cl)cc1)C(=O)OCC(=O)Nc1ccc(C#N)cc1 (centres undefined)	D1 antag -40
CCSc1nc(-c2cccc(Cl)c2)nc2c1Cc1c(CO)cnc(C)c1O2	none
CCCCN(C)CC(O)Cn1cc(/C=C/C(=O)c2ccc(OC)c(OC)c2)c2ccccc21 (centres undefined)	D1 ag 63.1
CCCN(CCC)CC(O)Cn1cc(/C=C/C(=O)c2cccs2)c2ccccc21 (centres undefined)	D1 ag 94
COc1cc(/C=C/C(=O)CC(=O)/C=C/c2ccc(O)c(OC)c2)ccc1O	TRHR agonist 107, D1 antag -59, D1 ag 334
O=C(Oc1ccc(Cl)cc1)c1cc(-c2ccc3c(c2)OCCO3)on1	none
CCN(Cc1ccccc1)S(=O)(=O)c1ccc(N2CCCCS2(=O)=O)cc1	D1 antag -31
NC(=S)Nc1ccc(Oc2ccc(NC(N)=S)cc2)cc1	D1 antag -30.3
CCOc1ccccc1NS(=O)(=O)c1ccc2oc(=O)c3ncn(C)c3c2c1	none
CCn1nc(C)c(CNC(=O)c2cc(COc3ccccc3SC)on2)c1C	D1 antag -49
CCc1ccc2oc(C(=O)NCC(c3ccc(Cl)cc3)N3CCOCC3)c(C)c2c1 (centres undefined)	none
CCOC(=O)c1ccccc1NC(=O)Cn1c(=O)n(CCC(=O)N2CCc3ccccc3C2)c(=O)c2ccccc21	none
Cc1ccc2c(c1)-c1c(cnn1CC(=O)O)CO2	none
CCCCc1cc(=O)oc2c(CN3CCCC3)c(O)c(Cl)cc12	D1 antag -33
Cc1ccc(Nc2cc(C)c(C#N)c3nc4ccccc4n23)cc1Cl	none
COC(=O)c1cccc(-n2c(C)cc(C=O)c2C)c1	D1 antag -30.3
CC(C)OP(=O)(c1ccc(N(C)C)cc1)C(Nc1ccccc1)c1ccccc1 (centres undefined)	D1 antag -40
Cn1cc(-c2cc3n(n2)CCC(=O)N3CCCC(=O)Nc2ccccc2F)c2ccccc21	none
CC(C)(C)c1ccc(/C=N/NC(=O)C2CCCC2)cc1	D1 antag -47
O=[N+]([O-])c1ccc(OCCCCN2CCCCC2)cc1	none
Cn1nc(-c2ccccc2)cc1NS(=O)(=O)c1ccccc1	D1 antag -36
CCC(C)NC(=O)C1CCN(S(=O)(=O)c2ccc3c(ccn3CC)c2)CC1 (centres undefined)	none
Cc1ccc(CNC(=O)c2cc(=O)c3cc(C)ccc3o2)cc1	D1 ag 60.4!
COc1ccc(NS(=O)(=O)c2cccc(C(=O)NCC(c3ccco3)N3CCCCC3)c2)cc1 (centres undefined)	none
